Test results published in PubChem BioAssay (NCI).
This is part of a sample that, as a whole, favours compounds with a hit. Of some 83,000 tested, about 20% had one in any assay.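 In brief: 96-well plates, 48 h treatment, single concentration, percent growth endpoint.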 The source made the active and inactive calls. The calls were made as follows: active = growth percent below 10; inactive = the rest.

Key:
Experiment in all cases: NCI-60 one-dose screen, 48 h (100 = growth as untreated, 0 = no growth, -100 = all killed)
Settings in all cases: 10 µM unless noted
SK-MEL-2 melanoma = system: SK-MEL-2 melanoma
EKVX NSCLC = system: EKVX NSCLC
SN12C renal = system: SN12C renal
UO-31 renal = system: UO-31 renal
TK-10 renal = system: TK-10 renal
A498 renal = system: A498 renal
CCRF-CEM leukemia = system: CCRF-CEM leukemia
MOLT-4 leukemia = system: MOLT-4 leukemia

Measured: growth

C#C[C@@]1(O)[C@@H](CO)O[C@@H](n2cc(C(F)(F)F)c3c(N)ncnc32)[C@@H]1O
inactive: TK-10 renal 12.5%
active: SK-MEL-2 melanoma -52.9% | EKVX NSCLC 5.12% | SN12C renal 9.05% | UO-31 renal -35.4% | A498 renal -84.3% | CCRF-CEM leukemia 5.1% | MOLT-4 leukemia -8.68%

COc1cc(-c2nc(N)n(CC(=O)Nc3ccc(/C(C)=N\O)cc3)n2)cc(OC)c1OC
inactive: SK-MEL-2 melanoma 92.1% | EKVX NSCLC 106% | SN12C renal 96% | UO-31 renal 79.5% | TK-10 renal 90.9% | A498 renal 89.8% | CCRF-CEM leukemia 84.5% | MOLT-4 leukemia 91.6%

CC[C@@]1(O)C(=O)OCc2c1cc1n(c2=O)Cc2c-1nc1ccccc1c2/C=N/OC(C)(C)C
inactive: EKVX NSCLC 17%
active: SK-MEL-2 melanoma -17.8% | SN12C renal 5.56% | UO-31 renal -64.8% | TK-10 renal 1.26% | A498 renal -70.2% | CCRF-CEM leukemia 4.16% | MOLT-4 leukemia -10.6%

O=c1cc(Cl)[nH]c(=O)[nH]1
inactive: SK-MEL-2 melanoma 91.8% | EKVX NSCLC 104% | SN12C renal 107% | UO-31 renal 96.4% | TK-10 renal 98.1% | A498 renal 100% | CCRF-CEM leukemia 111% | MOLT-4 leukemia 88.5%

CC1CCC(C(C)C)C(NN)C1 (stereo unspecified)
inactive: SK-MEL-2 melanoma 101% | EKVX NSCLC 102% | SN12C renal 102% | UO-31 renal 88.8% | TK-10 renal 96.5% | A498 renal 105% | CCRF-CEM leukemia 89.5% | MOLT-4 leukemia 65.9%

CNCCCOc1c(Br)cc(CCNC(=O)/C(Cc2ccc(OC)c(Br)c2)=N/O)cc1Br
inactive: SK-MEL-2 melanoma 40% | EKVX NSCLC 65.5% | SN12C renal 57.6% | UO-31 renal 41.7% | TK-10 renal 74.1% | A498 renal 39.4% | CCRF-CEM leukemia 31.6% | MOLT-4 leukemia 10.3%

COc1ccc(NC(=O)COCCOCCNC[C@@H]2C(=O)O[C@H]3[C@H]2CC/C(COC(=O)OC/C2=C/CC[C@@]4(C)O[C@H]4[C@H]4OC(=O)[C@@H](CN(C)C)[C@@H]4CC2)=C\CC[C@@]2(C)O[C@@H]32)c(O)c1C(N)=O
active: UO-31 renal 2.07% | TK-10 renal -0.421% | CCRF-CEM leukemia -9.68% | MOLT-4 leukemia -5.18%
inactive: SK-MEL-2 melanoma 68.3% | EKVX NSCLC 81.5% | SN12C renal 40% | A498 renal 96.2%

CCc1cccc(C)c1NC(=O)c1sc2nc3c(cc2c1N)CCCCC3
inactive: SK-MEL-2 melanoma 38.9% | EKVX NSCLC 45.7% | SN12C renal 41.1% | UO-31 renal 51% | TK-10 renal 66.7% | CCRF-CEM leukemia 16.6% | MOLT-4 leukemia 26.7%
active: A498 renal 8.2%

Cc1c(F)cccc1NC(=O)c1sc2nc3c(cc2c1N)CCCCC3
inactive: SK-MEL-2 melanoma 40.7% | EKVX NSCLC 64.7% | SN12C renal 84.6% | UO-31 renal 72.7% | TK-10 renal 85.3% | A498 renal 33.7% | CCRF-CEM leukemia 23.6% | MOLT-4 leukemia 30.7%

NC(CCCC(N)C(=O)c1ccccc1)C(=O)O (stereo unspecified)
inactive: SK-MEL-2 melanoma 92.7% | EKVX NSCLC 101% | SN12C renal 104% | UO-31 renal 84.3% | TK-10 renal 86.7% | A498 renal 103% | CCRF-CEM leukemia 111% | MOLT-4 leukemia 94.5%

NC(=S)NNC1CCCCC1
inactive: SK-MEL-2 melanoma 97.3% | EKVX NSCLC 89.9% | SN12C renal 95.7% | UO-31 renal 72.6% | TK-10 renal 97.2% | A498 renal 100% | CCRF-CEM leukemia 84.9% | MOLT-4 leukemia 70.9%

OCc1cn(-c2ccc(Cl)cc2)nc1-c1ccc(O)cc1
inactive: SK-MEL-2 melanoma 95.8% | EKVX NSCLC 89.7% | SN12C renal 94.3% | UO-31 renal 63.5% | TK-10 renal 102% | A498 renal 96.9% | CCRF-CEM leukemia 50.3% | MOLT-4 leukemia 53.6%

O=C(O)c1ccc(-n2cc(/C=N/Nc3ccc(F)cc3)c(-c3cccc(C(F)(F)F)c3)n2)cc1
inactive: SK-MEL-2 melanoma 70.1% | EKVX NSCLC 70.8% | SN12C renal 86.9% | UO-31 renal 45.6% | TK-10 renal 91.9% | A498 renal 69% | CCRF-CEM leukemia 33.7% | MOLT-4 leukemia 36.5%

O=C(NNC(=O)c1ccc([N+](=O)[O-])cc1)c1ccc([N+](=O)[O-])cc1
inactive: SK-MEL-2 melanoma 107% | EKVX NSCLC 93.7% | SN12C renal 112% | UO-31 renal 95.4% | TK-10 renal 96.1% | A498 renal 90.5% | CCRF-CEM leukemia 91.6% | MOLT-4 leukemia 100%

O=C(/C=C/c1ccccc1)Oc1ccc(/C=C/c2cc(OC(=O)/C=C/c3ccccc3)cc(OC(=O)/C=C/c3ccccc3)c2)cc1
inactive: SK-MEL-2 melanoma 105% | EKVX NSCLC 99.1% | SN12C renal 106% | UO-31 renal 82.9% | TK-10 renal 87% | A498 renal 91.3% | CCRF-CEM leukemia 91.1% | MOLT-4 leukemia 86.8%

COC(=O)c1ccc(NC(N)=NCC(C)(C)COc2ccc(C(F)(F)F)cc2)nc1
active: MOLT-4 leukemia 9.32%
inactive: SK-MEL-2 melanoma 79.9% | EKVX NSCLC 45.5% | SN12C renal 51.3% | UO-31 renal 41.1% | TK-10 renal 53.9% | A498 renal 74.2% | CCRF-CEM leukemia 15.7%

CC(=O)Oc1ccc(C(OC(C)=O)OC(C)=O)cc1
inactive: SK-MEL-2 melanoma 104% | EKVX NSCLC 94.1% | SN12C renal 102% | UO-31 renal 89.8% | TK-10 renal 98.8% | A498 renal 92.3% | CCRF-CEM leukemia 94.5% | MOLT-4 leukemia 91.1%

COc1cc(/C=C/C(=O)c2ccc(Oc3ncnc4ccccc34)cc2)cc(OC)c1OC
inactive: SK-MEL-2 melanoma 94.6% | EKVX NSCLC 87% | SN12C renal 68.3% | UO-31 renal 51.6% | TK-10 renal 100% | A498 renal 104% | CCRF-CEM leukemia 36.6% | MOLT-4 leukemia 62.3%

CCCCOc1c(N)cccc1C(=O)OCCN(CC)CC
inactive: SK-MEL-2 melanoma 96.6% | EKVX NSCLC 104% | SN12C renal 95.7% | UO-31 renal 80.8% | TK-10 renal 81.8% | A498 renal 90.5% | CCRF-CEM leukemia 90.6% | MOLT-4 leukemia 60.2%

CCCCCCCCCCCCCCCCNc1ccccc1
inactive: SK-MEL-2 melanoma 90% | EKVX NSCLC 106% | SN12C renal 70.7% | UO-31 renal 57.9% | TK-10 renal 90.9% | A498 renal 114% | CCRF-CEM leukemia 44.4% | MOLT-4 leukemia 43.1%

CC(C)(CCN=C(N)Nc1ccccn1)c1ccc(C(F)(F)F)cc1
active: CCRF-CEM leukemia 7.26% | MOLT-4 leukemia -15.6%
inactive: SK-MEL-2 melanoma 38.5% | EKVX NSCLC 21.6% | SN12C renal 23.9% | UO-31 renal 14.4% | TK-10 renal 37% | A498 renal 57.2%

COc1ccc2c(c1)O/C(=C/c1ccc(OCC(=O)Nc3ccc(S(N)(=O)=O)cc3)cc1)C2=O
inactive: SK-MEL-2 melanoma 97.7% | EKVX NSCLC 97.5% | SN12C renal 98.1% | UO-31 renal 85.6% | TK-10 renal 115% | A498 renal 91.5% | CCRF-CEM leukemia 94.6% | MOLT-4 leukemia 88.3%

O=C(O)c1ccc(-c2nn(-c3ccc(C(=O)O)cc3)cc2/C=N/Nc2c(F)c(F)cc(F)c2F)cc1
inactive: SK-MEL-2 melanoma 99.1% | EKVX NSCLC 103% | SN12C renal 107% | UO-31 renal 92.4% | TK-10 renal 98.1% | A498 renal 115% | CCRF-CEM leukemia 97.9% | MOLT-4 leukemia 92.8%

COc1ccc(/C=C/C(=O)c2ccc(NC(=O)CSc3nnc(-c4cc(OC)c(OC)c(OC)c4)o3)cc2)cc1
inactive: SK-MEL-2 melanoma 37.7% | TK-10 renal 78.8% | A498 renal 90.5%
active: EKVX NSCLC -2.83% | SN12C renal -43.5% | UO-31 renal -85.3% | CCRF-CEM leukemia -1.51% | MOLT-4 leukemia -25.9%

COc1ccc(Cl)cc1NC(=O)c1cc2c([nH]1)-c1nc(NC(=O)C(C)C)sc1CC2
inactive: SK-MEL-2 melanoma 84.6% | EKVX NSCLC 82.1% | SN12C renal 99.2% | UO-31 renal 51.9% | TK-10 renal 85.8% | A498 renal 112% | CCRF-CEM leukemia 93.4% | MOLT-4 leukemia 86%

COc1ccc2c(c1)OC(N)=C(C#N)C2c1ccc(F)cc1 (stereo unspecified)
inactive: SK-MEL-2 melanoma 18.5% | EKVX NSCLC 44.8% | SN12C renal 43.8% | UO-31 renal 41.8% | TK-10 renal 69.5% | CCRF-CEM leukemia 12.6% | MOLT-4 leukemia 28.3%
active: A498 renal -3.77%

S=C=NP1(N=C=S)=NP(N=C=S)(N=C=S)=NP(N=C=S)(N=C=S)=NP(N=C=S)(N=C=S)=N1 (stereo unspecified)
inactive: SK-MEL-2 melanoma 95.8% | EKVX NSCLC 95% | SN12C renal 102% | UO-31 renal 77.3% | TK-10 renal 110% | A498 renal 118% | CCRF-CEM leukemia 105% | MOLT-4 leukemia 57.9%

O=C1CCC(=O)N1C1CCCCC1
inactive: SK-MEL-2 melanoma 103% | EKVX NSCLC 98.4% | SN12C renal 100% | UO-31 renal 84.3% | TK-10 renal 105% | A498 renal 97.1% | CCRF-CEM leukemia 108% | MOLT-4 leukemia 95.7%

CC(Cl)(CCl)CS(=O)(=O)c1ccc(Cl)cc1 (stereo unspecified)
inactive: SK-MEL-2 melanoma 99.1% | EKVX NSCLC 103% | SN12C renal 105% | UO-31 renal 92.8% | TK-10 renal 93.2% | A498 renal 77.2% | CCRF-CEM leukemia 109% | MOLT-4 leukemia 101%

Cc1cccc(CC(=O)c2ccccc2)n1
inactive: SK-MEL-2 melanoma 96.7% | EKVX NSCLC 79.2% | SN12C renal 94.5% | UO-31 renal 81.5% | TK-10 renal 95.6% | A498 renal 74.3% | CCRF-CEM leukemia 71.8% | MOLT-4 leukemia 90.5%

O=C1CCC(c2c(O)cc(O)c3c(=O)c(O)c(-c4ccc(O)c(O)c4)oc23)N1 (stereo unspecified)
inactive: SK-MEL-2 melanoma 98.2% | EKVX NSCLC 106% | SN12C renal 105% | UO-31 renal 82.6% | TK-10 renal 92.7% | A498 renal 92.1% | CCRF-CEM leukemia 103% | MOLT-4 leukemia 92.2%

Nc1c(C(=O)O)[nH]c(=O)[nH]c1=O
inactive: SK-MEL-2 melanoma 99.5% | EKVX NSCLC 105% | SN12C renal 98.3% | UO-31 renal 94.2% | TK-10 renal 103% | A498 renal 106% | CCRF-CEM leukemia 90.3% | MOLT-4 leukemia 96.2%
